The nature of assay [1]: inhibitors of TNFa-induced NFkB p65 translocation, primary screen, imaging, HUVEC, MLSMR starter and 10KST1 sets (AID 438;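 active = inhibition above 20% together with a positive visual image hit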;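 note: compound added about 3h40 before a 20 min TNFalpha stimulation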;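 for inhibition: signal is the nuclear over cytoplasmic p65 intensity ratio per well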). The conditions noted are these: HUVEC TNFa-induced p65 nuclear translocation; cell count: measured here: nuclei count (cytotoxicity indicator), at 2.08 µM; inhibition: at 2 µM, stronger effect = higher value, 0% TNFa-plus-vehicle, 100% no-TNFa wells.
Assay [2] in a line: inhibitors of mutant huntingtin aggregation, primary screen, imaging, exon1htt(103Q)mCFP cells, high-content imaging (AID 483).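 For nuclei count: percent of the per-plate median nuclei count of sample wells.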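 Note: compound exposure lasted 3 days before fixation.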 Conditions: exon1htt(103Q)mCFP cell line, aggregate imaging, at 2 µM; inhibition of aggregation: stronger effect = higher value; nuclei count: measured here: cell count, toxicity.
Assay [3] in a line: inhibitors of E-selectin induction by TNFa, primary screen, imaging, HUVEC, immunofluorescence, MLSMR starter and 10KST1 sets (AID 487;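 active = visually confirmed hit in the image check and inhibition above 20%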;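 for inhibition: signal is fraction of cell area covered by stained E-selectin grains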;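 for nuclei count: 100% = median nuclei count of all wells on the same plate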). Conditions: HUVEC TNFalpha-induced E-selectin immunofluorescence imaging, at 2 µM; inhibition: stronger effect = higher value; nuclei count: measured here: cell number, toxicity.
In assay [4] the target is Voltage-gated potassium channel subunit beta-2 (Rattus norvegicus) (UniProt P62483). The experiment in a line: KvBeta enzyme negative modulators, primary screen, biochemical, NADPH fluorescence (AID 622;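 active = fluorescence slope higher than the sample average by over 3 SD, cut at about -0.22 in these data, passing the limit was not always enough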;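 note: slope of raw intensity against log time taken from 70 to 1610 s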). The conditions noted are these: recombinant KvBeta, 4-cyanobenzaldehyde reduction, at 10 µM, stronger effect = higher value.
The target is the same in assay [5]. The experiment in a line: KvBeta positive modulators, primary screen, biochemical, NADPH fluorescence (AID 623;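 active = NADPH fluorescence slope more negative than the mean of all samples by about 3 SD, 99.7% confidence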;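 note: fluorescence intensity change per second fitted from 20 to 320 s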). The conditions noted are these: Recombinant KvBeta, NADPH fluorescence decrease slope, 10 min; at 10 µM; stronger effect = lower value.
The target in assay [6] is Alpha-2C adrenergic receptor (Homo sapiens) (UniProt P18825). The experiment in a line: modulators of alpha2C/GIRK thallium flux, primary screen, cell-based, HEK293 alpha2C/GIRK1/2 (AID 624;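 active = fluorescence slope after compound addition differing from the mean of all screened samples at 99.7% confidence, in either direction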;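 note: slope of fluorescence ratio to pre-addition baseline per second over 15 to 24 s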). The conditions noted are these: thallium flux BTC fluorescence, at 10 µM, actives lie on both sides.
A short description of assay [7]: inhibitors of Sendai virus-induced IRF3 signaling, primary screen, TLR/RLR signaling modifier project, cell-based, Sendai virus stimulus, luciferase, 10K MLSCN set (AID 602276;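 active = inhibition at or above 50% at 10 µM; inactive = inhibition below 50%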;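 note: firefly luciferase from ISG56 promoter only with Renilla not read in this screen; 0% = Sendai virus plus DMSO and 100% = medium plus DMSO without virus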). The conditions noted are these: HEK293 RL24 IRF3 luciferase reporter, at 10 µM, stronger effect = higher value.
Assay [8] is described as follows: inhibitors of poly I:C-induced TLR3 signaling, primary screen, cell-based, poly I:C stimulus, luciferase, 10K MLSCN set (AID 602277;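 active = inhibition of the reporter signal at or above 50%; inactive = inhibition below 50%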). Conditions: HEK293-TLR3 RL24 IRF3 luciferase reporter, at 10 µM, stronger effect = higher value.

Molecules are shown by their SMILES. Activity calls are given as the source filed them.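 Rule for the calls, unless noted: active = visual image review flags a hit and inhibition of aggregation exceeds 20%; inconclusive = visual hit but inhibition at or below 20%; inactive = no hit on visual image review.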

Sequence of Alpha-2C adrenergic receptor (Homo sapiens) (P18825 whole entry, looked up): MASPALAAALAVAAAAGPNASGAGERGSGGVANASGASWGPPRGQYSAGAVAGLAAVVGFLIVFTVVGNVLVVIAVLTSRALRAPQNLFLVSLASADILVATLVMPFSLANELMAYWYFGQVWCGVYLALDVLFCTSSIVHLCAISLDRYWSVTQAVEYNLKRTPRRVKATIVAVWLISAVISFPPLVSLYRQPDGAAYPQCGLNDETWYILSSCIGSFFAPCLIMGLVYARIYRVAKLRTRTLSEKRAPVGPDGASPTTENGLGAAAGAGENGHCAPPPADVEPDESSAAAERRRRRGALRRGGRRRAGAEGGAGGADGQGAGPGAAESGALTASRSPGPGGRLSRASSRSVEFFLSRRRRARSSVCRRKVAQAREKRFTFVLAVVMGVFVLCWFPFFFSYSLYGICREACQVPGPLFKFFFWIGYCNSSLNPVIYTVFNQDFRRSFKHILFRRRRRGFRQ
Sequence of Voltage-gated potassium channel subunit beta-2 (Rattus norvegicus) (P62483 whole entry, looked up): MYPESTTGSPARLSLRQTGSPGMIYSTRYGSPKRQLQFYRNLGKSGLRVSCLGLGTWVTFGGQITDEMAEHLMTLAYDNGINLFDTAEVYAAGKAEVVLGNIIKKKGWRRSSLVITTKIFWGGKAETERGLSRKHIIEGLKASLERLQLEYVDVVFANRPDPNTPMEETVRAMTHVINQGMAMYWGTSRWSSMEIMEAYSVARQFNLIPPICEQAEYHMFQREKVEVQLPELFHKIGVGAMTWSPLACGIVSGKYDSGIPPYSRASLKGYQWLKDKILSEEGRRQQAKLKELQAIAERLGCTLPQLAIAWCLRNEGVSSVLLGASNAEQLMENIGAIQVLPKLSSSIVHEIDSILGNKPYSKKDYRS

For orientation: inhibition means the drop in the measured response relative to a control, in per cent. For `NC(=O)CSc1cn(CCNC(=O)c2cccs2)c2ccccc12`, in assay [1], the cell count turned out to be 604. For the same compound, the inhibition in assay [1] was -1.4% (inactive); in assay [3], 19% (inactive); in assay [7], -2.46% (inactive); in assay [8], 23.4% (inactive). In addition, the inhibition of aggregation in assay [2] was 7% (inactive). Besides, the nuclei count in assay [2] came out at 84.8%; in assay [3], 98.2%. Further, in assay [4], the fluorescence slope was -0.436 (inactive). For the same compound, in assay [5], the NADPH fluorescence slope is -4.5e-05 (inactive). Moreover, in assay [6], the slope is 0.00564 (inactive).
`Cn1ccnc1SCC(=O)Nc1ccc2ccccc2c1`: the cell count in assay [1] was 228. Also, the inhibition in assay [1] is 9.6% (inactive); in assay [3], -14.1% (inactive); in assay [7], 2.61% (inactive); in assay [8] it was -32.6% (inactive). In addition, the inhibition of aggregation in assay [2] is 13.5% (inactive). Also, the nuclei count in assay [2] worked out at 120%; in assay [3] it was 105%. Also, in assay [4], the fluorescence slope is -0.519 (inactive). Besides, the NADPH fluorescence slope in assay [5] is -4.1e-05 (inactive). Moreover, the slope in assay [6] is 0.00777 (inactive).
With `Cc1ccc(S(=O)(=O)C2(C(=O)Nc3nccs3)CC2)cc1`, the cell count in assay [1] turned out to be 584. The inhibition in assay [1] is 6.5% (inactive); in assay [3] it was -69.3% (inactive); in assay [7], 13% (inactive); in assay [8], 32.7% (inactive). Further, the inhibition of aggregation in assay [2] is 0% (inactive). In addition, the nuclei count turned out to be 95.6% in assay [2] and 103% in assay [3]. In addition, in assay [4], the fluorescence slope was -0.586 (inactive). Besides, the NADPH fluorescence slope in assay [5] is -2.1e-05 (inactive). The slope in assay [6] was 0.00637 (inactive).
On to `O=C(c1ncn[nH]1)N1CCN(c2nc(-c3ccccc3)cs2)CC1`, for which the cell count in assay [1] is 397. Also, the inhibition in assay [1] is 2.5% (inactive); in assay [3], 22.4% (inactive); in assay [7], -1.81% (inactive); in assay [8], -36.8% (inactive). Further, in assay [2], the inhibition of aggregation was 2.5% (inactive). Further, the nuclei count in assay [2] turned out to be 68.1%; in assay [3] it was 111%. Besides, in assay [4], the fluorescence slope was -0.387 (inactive). In assay [5], the NADPH fluorescence slope is -4.6e-06 (inactive). The slope in assay [6] was 0.00549 (inactive).
Take `CCN(CC)C(=O)C1CCCN(c2ncnc3c2cnn3-c2ccc(Cl)cc2)C1` (centres undefined): in assay [1], the cell count was 745. In addition, the inhibition was -5.2% (inactive) in assay [1], -21.1% (inactive) in assay [3], 10.8% (inactive) in assay [7] and 53.6% (active) in assay [8]. The inhibition of aggregation in assay [2] is 0.8% (inactive). The nuclei count is 103% in assay [2] and 109% in assay [3]. Also, in assay [4], the fluorescence slope is -0.543 (inactive). The NADPH fluorescence slope in assay [5] is -1.7e-05 (inactive). In assay [6], the slope is 0.00713 (inactive).
As to `CCNCC(O)COCC(O)CNCC` (centres undefined), in assay [1], the cell count turned out to be 493. Further, the inhibition in assay [1] was -5.5% (inactive); in assay [3], 4.5% (inactive); in assay [7] it was 13.1% (inactive); in assay [8] it was 21.4% (inactive). Moreover, the inhibition of aggregation in assay [2] was -14.4% (inactive). Besides, the nuclei count in assay [2] is 84.2%; in assay [3], 117%. Besides, the fluorescence slope in assay [4] is -0.256 (inactive). Moreover, the NADPH fluorescence slope in assay [5] was 8.5e-06 (inactive). The slope in assay [6] is 0.0061 (inactive).
With `CCOC(=O)C1=C(C)N=c2s/c(=C\c3cccn3C)c(=O)n2C1c1cccc(OC)c1OC` (centres undefined), the cell count in assay [1] was determined as 342. Moreover, the inhibition in assay [1] was 4.5% (inactive); in assay [3], -38% (inactive); in assay [7], 15.4% (inactive); in assay [8], 25.1% (inactive). Moreover, the inhibition of aggregation in assay [2] was 0.2% (inactive). The nuclei count in assay [2] stood at 98.8%; in assay [3], 102%. Also, in assay [4], the fluorescence slope is -0.419 (inactive). In addition, in assay [5], the NADPH fluorescence slope is -8.6e-05 (inactive). For the same compound, the slope in assay [6] is 0.0038 (inactive).
Take `Cc1nnc(NC(=O)c2ccco2)s1`: in assay [1], the cell count was determined as 697. For the same compound, the inhibition is 1.3% (inactive) in assay [1], -34.3% (inactive) in assay [3], 3.15% (inactive) in assay [7] and 14.4% (inactive) in assay [8]. The inhibition of aggregation in assay [2] was -21.8% (inactive). Moreover, the nuclei count is 107% in assay [2] and 110% in assay [3]. In addition, the fluorescence slope in assay [4] is -0.521 (inactive). The NADPH fluorescence slope in assay [5] is -3.3e-05 (inactive). The slope in assay [6] is 0.00691 (inactive).
As for `CSCCC(C(=O)Nc1ccc2c(c1)OCO2)N1C(=O)c2ccccc2C1=O` (centres undefined), in assay [1], the cell count was found to be 632. The inhibition in assay [1] was 3.8% (inactive); in assay [3], -138% (inactive); in assay [7], 9.29% (inactive); in assay [8], 22% (inactive). Further, in assay [2], the inhibition of aggregation was -16.3% (inactive). Besides, the nuclei count in assay [2] was found to be 96.3%; in assay [3], 107%. In assay [4], the fluorescence slope is -0.61 (inactive). In assay [5], the NADPH fluorescence slope is -7.2e-06 (inactive). The slope in assay [6] was 0.006 (inactive).
Regarding `CC(=O)Nc1ccc(S(=O)(=O)Nc2nc3c(s2)CCCC3)cc1`, in assay [1], the cell count came out at 638. Besides, the inhibition in assay [1] was -2.1% (inactive); in assay [3], -46.9% (inactive); in assay [7], 5.19% (inactive); in assay [8] it was -2.08% (inactive). The inhibition of aggregation in assay [2] is 41.1% (inactive). The nuclei count in assay [2] was 95.3%; in assay [3], 108%. Moreover, the fluorescence slope in assay [4] was -0.54 (inactive). Also, the NADPH fluorescence slope in assay [5] is -4.4e-05 (inactive). For the same compound, in assay [6], the slope is 0.00526 (inactive).
In the case of `CCCCn1c2c(c3ccccc31)CCc1nonc1-2`, in assay [1], the cell count was determined as 664. In addition, the inhibition was -4% (inactive) in assay [1], -16.7% (inactive) in assay [3], -16.3% (inactive) in assay [7] and 13.4% (inactive) in assay [8]. The inhibition of aggregation in assay [2] is 8.5% (inactive). The nuclei count in assay [2] was 75.1%; in assay [3], 100%. The fluorescence slope in assay [4] was -0.601 (inactive). Also, the NADPH fluorescence slope in assay [5] is 4.9e-06 (inactive). The slope in assay [6] is 0.00755 (inactive).
`Cc1ccccc1-n1nnnc1SCC(=O)Nc1ccc(S(=O)(=O)N2CCCC2)cc1`: the cell count in assay [1] was found to be 675. Moreover, the inhibition in assay [1] was -5.5% (inactive); in assay [3], -1% (inactive); in assay [7], 23.8% (inactive); in assay [8], 24.1% (inactive). In addition, the inhibition of aggregation in assay [2] was 11% (inactive). Besides, the nuclei count in assay [2] came out at 96.4%; in assay [3], 110%. Further, the fluorescence slope in assay [4] was -0.534 (inactive). The NADPH fluorescence slope in assay [5] is 1.4e-05 (inactive). The slope in assay [6] is 0.00566 (inactive).
As for `CCCCCCc1ccc(-c2ncc(N)cn2)cc1`, the cell count in assay [1] is 478. The inhibition is 3.5% (inactive) in assay [1], -42.4% (inactive) in assay [3], -9.96% (inactive) in assay [7] and -78.9% (inactive) in assay [8]. Also, in assay [2], the inhibition of aggregation was 26.5% (inactive). The nuclei count worked out at 110% in assay [2] and 109% in assay [3]. In assay [4], the fluorescence slope was -0.509 (inactive). In assay [5], the NADPH fluorescence slope was 6.3e-06 (inactive). Also, the slope in assay [6] is 0.00484 (inactive).
Consider `Cc1ccc(NC(=O)c2cc(-c3ccc(C)o3)nc3ccccc23)nc1`, for which the cell count in assay [1] was 414. The inhibition was 6.3% (inactive) in assay [1], 21.6% (inactive) in assay [3], -2.84% (inactive) in assay [7] and -17% (inactive) in assay [8]. The inhibition of aggregation in assay [2] is -7.9% (inactive). Moreover, the nuclei count in assay [2] was found to be 113%; in assay [3], 106%. Moreover, in assay [4], the fluorescence slope was -0.12 (active). The NADPH fluorescence slope in assay [5] was 9.6e-06 (inactive). Also, the slope in assay [6] was 0.00591 (inactive).

These data come from PubChem BioAssay.
